HP1b binding inh – blocks HP1-beta chromodomain binding to methylated histone tails. P83916. AlphaScreen HP1-beta / biotin-H3K9me3 peptide binding. Potency, µM (top dose mostly 114 µM), for inactives: at the top dose activity change, negative = inhibition, hits mostly inhibitors. 390,000 tested, 0.56% active; further: potency means the concentration at half of the fitted maximal effect; nearly all actives have a fitted effect of over 70% in size
Target sequence (P83916 whole entry, looked up): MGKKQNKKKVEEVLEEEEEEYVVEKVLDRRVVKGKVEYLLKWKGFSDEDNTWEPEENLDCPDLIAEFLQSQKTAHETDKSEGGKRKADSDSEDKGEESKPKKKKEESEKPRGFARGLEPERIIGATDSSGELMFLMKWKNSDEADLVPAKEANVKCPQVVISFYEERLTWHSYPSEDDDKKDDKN
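Compound inhibition of the preformed complex between 50 nM HP1-beta and 50 nM biotinylated H3K9me3 peptide was read by AlphaScreen. Buffer was PBS pH 7.4 with 0.01% Tween-20. Incubations ran 30 min at room temperature, with 10 ug/mL donor/acceptor beads.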
PLK1 PBD block – PLK1 (human) polo-box domain binding inhibition | 360,000 tested, 2.8% active | Potency, µM, inactives show max response, negative = inhibition, usual class: inhibitors | Plk1 PBD binding of FITC phosphopeptide, fluorescence polarization | AID 720504; further: potency means the concentration at half of the fitted maximal effect; series mostly up to about 57 µM; on the % scale 0 is the no-effect control and ±100 the full control effect; nearly all actives have a fitted effect of over 65% in size
Target sequence (P53350 whole entry, looked up, the tested form may be a part): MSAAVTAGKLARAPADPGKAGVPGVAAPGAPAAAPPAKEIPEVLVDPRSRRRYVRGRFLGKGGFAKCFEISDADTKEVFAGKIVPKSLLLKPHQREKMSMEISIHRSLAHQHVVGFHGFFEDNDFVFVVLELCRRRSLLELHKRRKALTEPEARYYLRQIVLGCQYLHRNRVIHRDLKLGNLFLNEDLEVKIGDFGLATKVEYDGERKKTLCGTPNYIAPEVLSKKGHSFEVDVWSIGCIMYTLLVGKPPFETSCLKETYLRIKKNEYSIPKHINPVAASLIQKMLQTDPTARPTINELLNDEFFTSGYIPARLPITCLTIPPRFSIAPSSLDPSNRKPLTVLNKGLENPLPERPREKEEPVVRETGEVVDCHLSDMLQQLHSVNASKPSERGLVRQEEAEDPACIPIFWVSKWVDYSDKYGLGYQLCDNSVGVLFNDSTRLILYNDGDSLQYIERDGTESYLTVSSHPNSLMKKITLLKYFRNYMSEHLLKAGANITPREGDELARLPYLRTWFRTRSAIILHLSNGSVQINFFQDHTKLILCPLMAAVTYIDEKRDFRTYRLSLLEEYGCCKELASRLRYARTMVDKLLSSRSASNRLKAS
JMJD2A Tudor – blocks the human JMJD2A Tudor domain | AID 504339 | 390,000 tested, 4.4% active | Potency, µM (top dose mostly 114 µM), for inactives: at the top dose activity change, negative = inhibition, actives largely listed as inhibitors | O75164 | AlphaScreen JMJD2A-Tudor / H3K4me3 peptide binding; further: potency means the concentration at half of the fitted maximal effect; on the % scale 0 is the no-effect control and ±100 the full control effect; nearly all actives have a fitted effect of over 50% in size
BAZ2B block – blocks human BAZ2B | AID 504333 | Potency, µM (titrated, usually from 114 µM), inactives show top-dose activity change, negative = inhibition, most hits filed as inhibitors | 360,000 tested, 4.4% active | AlphaScreen BAZ2B-H3K14Ac peptide displacement | Q9UIF8; further: potency means the concentration at half of the fitted maximal effect; on the % scale 0 is the no-effect control and ±100 the full control effect; nearly all actives have a fitted effect of over 60% in size
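BAZ2B 50 nM plus b-H3(5-23)K14Ac 50 nM, PBS pH 7.4/0.01% Tween-20, 30 min RT; compound added (max 110 uM), 30 min RT; streptavidin donor/Ni-chelate acceptor beads 10 ug/mL final, 20 min dark; AlphaScreen read.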
PI5P4K alpha inh – blocks human PI5P4K alpha kinase activity. PI5P4Kalpha enzyme, ADP-Glo luminescence, 60 min; active compounds read low. 330,000 tested, 1.2% active. max response, %. P48426. AID 652105; active means max response of -50% or lower; inconclusive means between -30% and -50%; inactive means -30% or higher; further: value at the top dose of about 77 µM; on the % scale 0 is the no-effect control and ±100 the full control effect
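Quantitative HTS of the MLSMR library against PI5P4Kalpha with substrate. ATP added last at 5 microM final; room temperature, 60 minutes. Remaining ATP depleted, ADP converted and read as luminescence.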
G9a block – inhibitors of human histone lysine methyltransferase G9a; Potency, µM (series often up to 102 µM), for inactives: at the highest dose activity, negative = inhibition, actives largely listed as inhibitors; 350,000 tested, 8.8% active; Q96KQ7; G9a H3K9 monomethylation, AlphaScreen, 2 h; AID 504332; further: potency means the concentration at half of the fitted maximal effect; on the % scale 0 is the no-effect control and ±100 the full control effect; nearly all actives have a fitted effect of over 75% in size
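Step 1: enzyme (final 20 nM) with compound, 15 min RT. Step 2: substrate peptide 500 nM and SAM 20 uM, 2 h RT. Step 3: anti-H3K9me1 antibody and AlphaScreen beads, 10 min, then plate read.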
Active calls of the source: *; u = inconclusive; x = no result shown; [ ] = dose if it differs, or a comment. An excerpt weighted towards active compounds, which were near 12% of everything screened. Unless noted, the call rests on the fitted dose curve; in most records, active means well fitted curve in the direction sought with a large enough effect; inconclusive means small, poorly fitted or top-dose-only effect, or another doubt; inactive means no such curve, though single readings can be large; an effect the other way counts as inactive or inconclusive.

SMILES	HP1b binding inh	PLK1 PBD block	JMJD2A Tudor	BAZ2B block	PI5P4K alpha inh	G9a block
O=C(NCc1ccco1)c1cccc2c1C(=O)c1ccc(N3CCC(Cc4ccccc4)CC3)cc1S2(=O)=O	29.8%	u	-20.1%	x	-11.7	x
O=C(CCS(=O)(=O)c1cccc2nsnc12)Nc1ccc(F)cc1	3.2%	x	-20.8%	-0.8%	x	10µM*
CN(CC(=O)NCCc1ccc(S(N)(=O)=O)cc1)Cc1ccc(Cl)cc1Cl	8.9%	-20.5%	-31.6%	7.9%	-11.0	15.3%
C=CCn1c(-c2csc(-c3ccccc3)n2)n[nH]c1=S	33.7%	-23.1%	-18.4%	1.3%	-20.0	1.78µM*
CC(=O)Nc1ccc(N=Nc2c(C)[nH]n(C(N)=S)c2=O)cc1	8.3%	u	-27.1%	-11.3%	-5.4	44.7µM*
O=C(C1CCCCC1)N1CCN(S(=O)(=O)c2ccc(Cl)cc2)CC1	-10.0%	29.9µM*	-11.6%[11.4 µM]	5.7%	-17.6	5.5%
C/C(CCN1CCCCc2nc(C)c(C)cc21)=N\O[C@H](C)c1cn([C@H](CO)Cc2ccccc2)nn1	x	x	x	-12.7%	x	56.2µM*
CCCCOC(=O)c1ccc(NC(=O)Cc2coc3ccc(C(C)C)cc23)cc1	56.0%	x	6.9%	-14.1%	x	1.8%[59 µM]
COc1ccc(CC(=O)NCc2nnc(SCC(=O)c3ccc(OC)cc3)n2C)cc1	44.2%	4.7%	-11.0%	-3.3%	0.8	-26.2%
Cc1cc(NS(=O)(=O)c2ccc(NC(=O)CN3C(=O)NC(C)(c4ccccc4)C3=O)cc2)nc(C)n1 (stereo not drawn)	26.5%	2.9%	5.5%	9.2%	-4.0	14.1µM*
CC(=O)N1CCN(C(=S)c2ccc([N+](=O)[O-])cc2)CC1	-6.0%	u	u	-1.9%	-11.9	22.4µM*
Cc1cc(C(=O)O)ccc1N=Cc1c(O)ccc2ccccc12	0.8%	u	u	-6.7%	1.4	2.51µM*
C[C@@H]1CN([C@@H](C)CO)C(=O)CCCn2nncc2CO[C@@H]1CN(C)S(=O)(=O)c1ccc(Oc2ccccc2)cc1	x	-12.2%	x	x	0.6	x
Cc1nn(-c2ccccn2)c2c1C(c1c(F)cccc1Cl)C1=C(N2)c2ccccc2C1=O (stereo not drawn)	x	x	x	8.91µM*	x	u
O=C(NCc1ccco1)C1CN(S(=O)(=O)c2ccccc2)CCN1S(=O)(=O)c1ccccc1 (stereo not drawn)	16.0%	1.1%	-14.9%	3.4%	x	u
C[n+]1ccccc1Nc1cc([N+](=O)[O-])ccc1N	21.9%	0.9%	-7.3%	u	2.7	11.2µM*
Cc1ccc(C)c(OC2=NS(=O)(=O)c3ccccc32)c1	4.0%	11.9µM*	-19.0%	-2.0%	-4.0	x
COc1ccc(N2C(=O)CSC23C(=O)N(CC(=O)NCc2ccccc2)c2ccccc23)cc1 (stereo not drawn)	27.0%	x	-9.7%	7.0%[57.1 µM]	x	-5.9%[59 µM]
C=CCNc1nc(C2(C)CC3(CC(C)(C)OC3=O)C(=O)O2)cs1 (stereo not drawn)	18.3%	-14.7%	-13.2%	1.0%	0.2	39.8µM*
CC(=O)N1CCCc2cc(S(=O)(=O)N3CCCC(C)C3)ccc21 (stereo not drawn)	48.1%	-2.0%	-16.6%	-2.6%	0.1	0.0%
O=C(Nc1ccc(Nc2ccccc2)cc1)c1ccc(Cl)cc1	26.8%	5.8%	-1.7%	x	1.0	x
O=C1NC(=O)/C(=C\c2ccc(OCc3cnc(Cl)s3)cc2)S1	17.5%	-23.7%	-33.2%	-36.6%	-17.6	u
CC1(C(=O)NC2CCCCCC2)CCN1C(=O)Cc1ccc(-c2ccccc2)cc1 (stereo not drawn)	x	-0.4%	x	x	15.7	x
CCn1c(-c2cc(-c3ccc(C)c(C)c3)nc3ccccc23)n[nH]c1=S	x	x	x	u	x	39.8µM*
COc1ccc(-c2sc(C(=O)c3ccc(Cl)cc3Cl)cc2CC(=O)O)cc1	16.0%	-15.6%	10.8%	12.5%	-0.8	16.1%
SMILES	HP1b binding inh	PLK1 PBD block	JMJD2A Tudor	BAZ2B block	PI5P4K alpha inh	G9a block
COc1ccc(C2C(C(=O)O)c3ccccc3C(=O)N2C)cc1Br (stereo not drawn)	64.2%	-3.0%	-9.3%	-29.1%	-3.6	3.98µM*
C/C(=N/NC(=O)c1cc2ccccc2cc1O)C1C(=O)c2ccccc2C1=O	22.4µM*	9.47µM*	15.8µM*	u	u	39.8µM*
CCCn1c(=O)c2ccccc2n2c(SCC(=O)c3ccc(F)cc3)nnc12	x	x	x	11.6%	x	3.0%[2.33 µM]
CCNc1ncc2nc(-c3cc(F)cc(F)c3)c(=O)n(C)c2n1	x	x	x	x	x	11.1%[0.501 µM]
CC1CC(C)CN(CCOc2ccc(Br)cc2)C1 (stereo not drawn)	u	-4.0%	28.2µM*	u	3.6	11.2µM*
Cc1ccc(NC(=S)/C(=C(\[O-])c2ccc(C)c([N+](=O)[O-])c2)[n+]2ccccc2)cc1C	x	x	x	56.2µM*	x	u
O=C(N/N=C/c1ccc(Sc2nc3ccccc3[nH]2)o1)c1ccncc1	u	u	-13.4%	-5.6%	-8.8	44.7µM*
Cc1ccccc1-n1c(-c2ccco2)n[nH]c1=S	-10.3%	-2.4%	3.16µM*	-9.3%	1.1	7.08µM*
COc1ccc(/C(O)=C2/C(=O)C(=O)N(CCCN(C)C)C2c2ccc(C)o2)cc1Cl (stereo not drawn)	x	x	x	1.6%	x	44.7µM*
CCOC(=O)Cc1c(C)[nH]c(=S)[nH]c1=O	20.4%	-10.3%	56.2µM*	-12.8%	2.0	-19.3%[59 µM]
COc1ccc(NC(=O)CN2C(=O)CSC(C)C2=O)cc1 (stereo not drawn)	-15.2%	21.2µM*	u	-19.2%	-12.0	-2.0%
CN1[C@@H](COCc2ccccc2)C=CS1(=O)=O	x	-3.9%	x	x	3.2	x
CCN1/C(=C2\C(=O)N(C)C(=S)N2C)C=Cc2cc(OC)ccc21	u	-10.2%	u	56.2µM*	1.9	7.94µM*
O=S(=O)(c1ccc(F)cc1)c1nc(-c2ccccc2F)oc1N1CCCCC1	-12.5%	-10.1%	-25.2%	u	x	u
CN1CCN(c2ncc3ncc(=O)n(CCC#N)c3n2)CC1	x	x	x	x	x	6.1%[0.501 µM]
COc1ccc(C(O)P(=O)(OC(C)C)c2ccc(N(C)C)cc2)c(OC)c1 (stereo not drawn)	17.7%	-11.1%	22.4µM*	-8.4%	-0.4	15.5%[0.501 µM]
Cc1ccc(S(=O)(=O)NCCOc2nc(N(C)C)nc(N(C)C)n2)cc1	-1.8%	23.8µM*	-10.3%[11.4 µM]	-1.7%	-21.1	x
Cc1cccc(C)c1NC(=O)C1(C)CSCC(=O)N1Cc1cccc(C(F)(F)F)c1 (stereo not drawn)	x	-4.4%	x	x	1.1	x
COc1ccc(-n2nc3c(N4CCC(C(=O)NCCc5ccco5)CC4)nnc(C)c3c2C)cc1	23.5%	26.7µM*	50.1µM*	-8.4%	-7.4	-17.3%
CCOCCCNC(=O)Cc1c(C(=O)O)[nH]c2ccc(Cl)cc12	15.0%	-11.2%	-17.9%	0.7%	-1.0	17.3%[59 µM]
Cc1ccc(N=Nc2c(N)[nH]n3c(=O)cc(-c4ccccc4)nc23)cc1	u	u	u	4.4%[57.1 µM]	-28.0	u
O=C1OC(c2ccco2)=N/C1=C\c1ccc(-c2cccc(C(F)(F)F)c2)o1	10.8%	84.5%	-31.7%	u	-8.1	u

Screening results deposited in PubChem BioAssay by National Center for Advancing Translational Sciences (NCATS).
